Screening results (PubChem BioAssay)
An excerpt weighted towards active compounds, which were near 1.2% of everything screened.
RGS8-Gao: modulates binding of RGS8 to human Galphao | P09471 | multiplexed bead flow cytometry; actives lie on both sides | response (percent of control binding), % at 10 µM | hit rate 0.34% among 220,000; in the data active means response below about 60% or above about 140%; inactive means in between;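 further: Galphao activated as the GDP aluminium fluoride complex binding bead-coupled RGS8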
Target sequence (P09471 whole entry, looked up): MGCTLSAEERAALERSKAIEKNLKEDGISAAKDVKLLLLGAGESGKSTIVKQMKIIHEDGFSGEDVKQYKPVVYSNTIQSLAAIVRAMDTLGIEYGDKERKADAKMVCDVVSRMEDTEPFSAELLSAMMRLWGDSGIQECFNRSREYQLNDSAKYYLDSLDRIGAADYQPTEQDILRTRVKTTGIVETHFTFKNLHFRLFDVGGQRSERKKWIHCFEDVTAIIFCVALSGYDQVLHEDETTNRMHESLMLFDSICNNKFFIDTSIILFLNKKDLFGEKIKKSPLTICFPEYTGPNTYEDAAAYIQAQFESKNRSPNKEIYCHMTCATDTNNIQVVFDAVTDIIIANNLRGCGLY
Avidin fluor: avidin bead compound fluorescence profile; AID 1775; fluorescence (KMESF) at 10 µM; hit rate 0.38% among 220,000; Avidin beads, compound fluorescence 488/530 nm, flow cytometry; active compounds read high; in the data active means fluorescence above about 47
RGS16-Gao HTS: regulators of human RGS16-Galphao interaction; hit rate 0.38% among 220,000; bead-based flow cytometry RGS16-Galphao binding, fluorescence; actives lie on both sides; binding response (% of control), % at 10 µM; O15492+P09471; AID 1441; call rule not given here;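 further: Galphao activated by GDP with aluminum fluoride before binding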
Target sequence (O15492 whole entry, looked up): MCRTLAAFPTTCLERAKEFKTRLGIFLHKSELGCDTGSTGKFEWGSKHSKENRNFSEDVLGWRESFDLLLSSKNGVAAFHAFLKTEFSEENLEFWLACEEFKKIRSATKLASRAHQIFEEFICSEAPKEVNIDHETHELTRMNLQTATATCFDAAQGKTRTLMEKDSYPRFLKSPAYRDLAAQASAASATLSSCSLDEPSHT
Target sequence (P09471 whole entry, looked up): as the sequence (P09471 whole entry, looked up) above
RGS7-Gao reg: human RGS7-Galphao interaction regulation. Multiplexed bead flow cytometry, RGS7-Galphao binding; actives lie on both sides. binding response (% of control), % at 10 µM. hit rate 0.35% among 220,000. P09471; in the data active means binding response below about 49% or above about 150%; inconclusive means no clear call, values can overlap the other calls; inactive means in between;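 further: fluorescent Galphao held in activated GDP-AlF4 state binding bead-coupled RGS7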
GSH fluor: GSH bead compound fluorescence profile; GSH beads flow cytometry, compound fluorescence 488/530 nm; active compounds read high; hit rate 0.25% among 190,000; AID 1776; fluorescence (KMESF) at 10 µM; in the data active means fluorescence above about 89;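 further: glutathione beads carrying GST-tagged Bcl family fusion proteins plus one bare bead set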
RGS4-Gao reg: modulates binding of RGS4 to human Galphao; Multiplexed bead flow cytometry; actives lie on both sides; binding response (% of control), % at 10 µM; hit rate 0.33% among 220,000; in the data active means binding response below about 49% or above about 150%; inactive means in between;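 further: fluorescent Galphao activated with aluminum fluoride binding bead-coupled RGS4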
Of the large screens only hits and unclear results are named; the others gave an inactive call; [ ] = dose if it differs, or a comment.

CCN1CCN(Cc2ccc(NC(=O)c3cc(NC(=O)c4cnnc5ccccc45)cc(OC)c3)cc2C(F)(F)F)CC1	RGS7-Gao reg inconclusive (no result: GSH fluor)
O=S(=O)(CCc1ccccc1)/N=C/c1cccs1	Avidin fluor 51
N#Cc1c(-c2ccccc2)ccn(Cc2ccc(Cl)cc2)c1=O	Avidin fluor 49
CC(=O)Nc1ccc(C(=O)OC2CCCCC2=O)cc1 (stereo not drawn)	GSH fluor 280
COC(=O)c1ccc(NC(=S)N(Cc2cccnc2)Cc2ccco2)cc1	none
CCCc1nc2oc3c(NCCCN(C)C)ncnc3c2c2c1CCCC2	RGS7-Gao reg inconclusive (no result: GSH fluor)
Cc1cc(/C=N/N2CCN(C)CC2)c(C)n1-c1ccccc1F	RGS7-Gao reg inconclusive
O=S(=O)(Cc1ccccc1)Nc1ccc(S(=O)(=O)NCC2CCCO2)cc1 (stereo not drawn)	none
CC(=O)Nc1ccc(C(=O)Nc2nc(-c3cccnc3)cs2)cc1	Avidin fluor 63, RGS7-Gao reg inconclusive
COc1ccc(/C=C/C(=O)N[C@@H](C)C(=O)O)cc1	none
CC(C)N(Cc1ccccc1)C(=O)Cn1c(=O)cnc2ccccc21	Avidin fluor 49, RGS7-Gao reg inconclusive (no result: GSH fluor)
O=C1C(c2ccnc3ccccc23)=C(O)c2ccccc21	GSH fluor 128
Cc1nnc(N(Cc2ccco2)C(=O)c2cccc(C#N)c2)s1	none
COc1cc(-c2csc(N3CCOCC3)n2)cc(OC)c1OC	GSH fluor 263
COc1ccc(N(C(=O)Cn2nnc3ccccc32)C(C(=O)NCc2ccco2)c2ccc(C)o2)cc1 (stereo not drawn)	GSH fluor 252
CCOC(=O)c1c(C)oc2ccc(O)cc12	none
Cc1nnc(NC2=NCCC2)o1	Avidin fluor 95
CC1CCCC(C)N1C(=O)Cn1c(SCC(=O)Nc2ccc3c(c2)OCO3)nc2ccccc21 (stereo not drawn)	none
Cc1noc(/C=C/c2ccc(-c3ccccc3Cl)o2)c1[N+](=O)[O-]	Avidin fluor 57
CCOC(=O)/C=C(\C)Nc1cc(C)nn1-c1ccccc1	RGS8-Gao 8.3, RGS7-Gao reg 10.8, RGS4-Gao reg 23.2
COc1ccccc1-c1cc(C(F)(F)F)nc(S(=O)(=O)CCCC(=O)NC(C)C)n1	none
Cc1nn(-c2ccccc2)c(N2CCCC2)c1/C=N/NC(=O)c1ccccc1O	none
O=C(COC(=O)/C=C/C(=O)OCC(=O)NC12CC3CC(CC(C3)C1)C2)NC12CC3CC(CC(C3)C1)C2	none
COC1=C(OC)c2ccccc2C(C(=O)O)N/C1=C(/C)Nc1ccncc1 (stereo not drawn)	GSH fluor 267
Cc1nnc(N(Cc2ccco2)C(=O)c2ccc(C#N)cc2)s1	GSH fluor 110
O=C(/C=C/c1ccc(O)cc1)c1ccccc1	RGS7-Gao reg inconclusive (no result: GSH fluor)
COc1cccc(NC(=O)N2CCOCC2)c1	none
CCCCN(Cc1cc2cc(OC)ccc2[nH]c1=O)C(=O)c1ccco1	none
CC1(C)CC(=O)C(=C2SCCCS2)C(=O)C1	GSH fluor 156
Cc1ccc(CSCc2ccc(C(=O)NCC3CCCO3)o2)cc1 (stereo not drawn)	none
O=C(NN1C(=O)c2ccccc2C1=O)c1ccc2c(c1)C(=O)N(CC1CCCO1)C2=O (stereo not drawn)	Avidin fluor 52, RGS7-Gao reg inconclusive (no result: GSH fluor)
Cc1ccc(-c2nc(-c3cccnc3)no2)cc1	Avidin fluor 56
CC(C)OP(=O)(c1ccc(N(C)C)cc1)C(O)c1ccccc1F (stereo not drawn)	GSH fluor 103
O=C(COC(=O)c1ccc2[nH]c3c(c2c1)CCCC3)Nc1ccccc1Cl	none
Cc1cccc(N2CCN(C(=O)c3cc4n(n3)C(C(F)(F)F)CC(c3ccco3)N4)CC2)c1C (stereo not drawn)	none
O=C(NNC1=NCCC1)c1ccc(Br)cc1	GSH fluor 261
Cc1nn(C)c(C)c1S(=O)(=O)N(CC(=O)N1CCc2ccccc2C1)c1ccc(C(C)C)cc1	none
Cn1c(=S)n(C)c2ccccc21	Avidin fluor 84
COC(=O)C1=C(C)OC(N)=C(C#N)C1c1ccsc1 (stereo not drawn)	GSH fluor 89
COc1ccc(Cn2c(=O)[nH]c3cc(C(=O)NCc4ccc5c(c4)OCO5)ccc3c2=O)cc1	Avidin fluor 65
CC(C)c1ccc(S(=O)(=O)/N=C2/C=CC(=O)c3ccccc32)cc1	none
Cc1ccc2ccc(S(=O)(=O)n3nc(C)cc3C)cc2c1	Avidin fluor 54
CC(=O)N1CCC(=O)Nc2ccc([N+](=O)[O-])cc21	none
CC(=O)Nc1ccc(C(=O)OC2CCOC2=O)cc1 (stereo not drawn)	none
COC(=O)CSc1nnc(-c2ccco2)n1Cc1ccco1	Avidin fluor 72
COc1cc2c(C)nc3c(c(C)nn3-c3ccccc3)c2cc1OC	none
Cc1nn(-c2cc(N3CCCC3)ccc2[N+](=O)[O-])c(=O)c2ccccc12	none
COc1cc(OC)c(-c2nc3c[n+](CC(=O)c4ccccc4)ccc3n2C)cc1OC	none
Cc1ccc(NC(=O)c2ccc(OC(=O)CCN3C(=O)c4ccccc4C3=O)cc2)cc1	Avidin fluor 48
Cc1ccn(CCC(=O)N2CCCC(CCC(=O)N3CCN(c4ccccn4)CC3)C2)n1 (stereo not drawn)	none
Cc1nc2ccccn2c1-c1nnco1	Avidin fluor 47
COc1cc(/C=C2\C(=O)N(c3ccc(NC(C)=O)cc3)N=C2c2ccccc2)ccc1O	Avidin fluor 131, RGS7-Gao reg inconclusive
CCN(CC)CCNc1nc(-c2ccco2)c2c(c1C#N)CC(C)(C)OC2	Avidin fluor 48
COc1cccc(-n2c(SCC#N)nnc2-c2cnccn2)c1	GSH fluor 247
O=c1[nH]c(=O)n(Cc2ccco2)c2c1C(C(F)(F)F)(C(F)(F)F)N=C(c1ccc(F)cc1)N2	none
CCCC(C)c1nnc(NC(=O)C(=O)OCC)s1 (stereo not drawn)	none
CSc1ccccc1NC(=O)CN(C)CC(=O)Nc1c(F)cccc1F	Avidin fluor 58
O=C(CCc1nc2ccccc2c(=O)[nH]1)NC1CCN(Cc2ccccc2)CC1	GSH fluor 256
COc1ccc(C(=O)Nc2ccc(N3CCOCC3)cc2)cc1OC	Avidin fluor 99
S=C(NCc1ccc2[nH]c3c(c2c1)CCCC3)Nc1ccccc1	RGS4-Gao reg 49
CC(C)N(CC(N)=O)C(=O)c1sc2cc(F)ccc2c1Cl	none
Cc1cccc(OCCC(=O)OCC(=O)N2CCc3ccccc32)c1	Avidin fluor 54
Cc1ccc(C)c(-c2nc3cc(N)ccc3o2)c1	Avidin fluor 61
Cc1onc(-c2ccccc2Cl)c1C(=O)NCc1cccs1	none
O=C(c1c[nH]c(C(=O)C(Cl)(Cl)Cl)c1)c1ccccc1Br	none
COc1ccc(CC(=O)NC(c2ccccc2)c2ccccc2)cc1S(=O)(=O)N1CCOCC1	none
CC1CCC(C(C)C)C(OC(=O)C[n+]2cc(-c3ccc(Cl)cc3)n3c2CCCCC3)C1 (stereo not drawn)	none
O=C(Cn1c2ccccc2c(=O)c2ccccc21)N/N=C/c1ccc(N2CCCC2)c([N+](=O)[O-])c1	none
C(=N\c1nc2ccccc2n1CCN1CCCCC1)/c1cccs1	GSH fluor 270
